Several values for one entry are separate records, joined by “and”; a condition that tells them apart may be missing. Equal values may be shown once. Where a structure was tested more than once in an assay, its records may differ in their call. Activity calls are given as the source filed them. How the source made its calls: active means hit-call score of the fitted dose curve at least 0.9, where 1 is the maximum; inactive means score below 0.9.

In general, AC50 refers to the concentration giving half of the maximal activity seen.

This experiment in a line: ATG_AP_2_CIS: Attagene CIS-FACTORIAL HepG2 Assay for human Activator Protein 2 (AP-2) (AID 2282932). The settings on record: HepG2 AP-2 cis-reporter, Attagene transcription factor profiling; AC50: actives raise or lower the signal unless noted; outcome: actives raise or lower the signal unless noted. The procedure: ATG_CIS is a cell-based, multiplexed-readout assay that uses HepG2, a human liver cell line, with measurements taken at 24 hours after chemical dosing in a 24-well plate.ATG_AP_2_CIS is one of 52 assay component(s) measured or calculated from the ATG_CIS assay. It is designed to make measurements of mRNA induction, a form of inducible reporter, as detected with fluorescence intensity signals by Reverse transcription polymerase chain reaction (RT-PCR) and Capillary electrophoresis technology.Data from the assay component ATG_AP_2_CIS was analyzed into 1 assay endpoint. This assay endpoint, ATG_AP_2_CIS, was analyzed with bidirectional fitting relative to DMSO as the negative control and baseline of activity. Using a type of inducible reporter, measures of mRNA for gain or loss-of-signal activity can be used to understand the reporter gene at the transcription factor-level as they relate to the gene TFAP2A and TFAP2B and TFAP2D. Furthermore, this assay endpoint can be referred to as a primary readout, because this assay has produced multiple assay endpoints where this one serves a reporter gene function. To generalize the intended target to other relatable targets, this assay endpoint is annotated to the dna binding intended target family, where the subfamily is basic helix-turn-helix leucine zipper.
Human liver HepG2 cells are transiently transfected with multiple reporter transcription units (MRTUs) in 6-well plates using FuGene 6 reagent (Roche; 3 ml FuGene/1 mg DNA). The MRTU constructs are regulated by a cis-regulating element (promoter). […] A major difference between the CIS and TRANS system is that in CIS activities of endogenous TFs are measured, whereas the TRANS assay evaluates changes in activities of exogenous, chimeric NR-Gal4 proteins. […] At the end of 24 hour incubation, total RNA was isolated using TriZol reagent (Invitrogen). The isolated RNA is then reverse-transcribed using oligo(dT) primer and Mo-MLV reverse transcriptase (Invitrogen) with DNAse I (Ambion) treatment for 30 min. The one-tenth of the produced cDNA was amplified by PCR using Taq DNA polymerase (Invitrogen) and two reporter sequence-specific primers. The PCR products were fluorescently labeled by primer extension with 6-arboxyfluorescein (6-FAM) 5'-labeled reporter sequence-specific primer (2 min at 95 C, 20 s at 68 C and 10 min at 72 C) and these products were digested with 5U of HpaI (New England Biolabs) for 2h at 37 C. The fragments were purified using Qiaquick PCR columns (Qiagen), analyzed on an ABI 3130xL genetic analyzer (Applied Biosystems) with peak positions identified by using a set of X-rhodamine (ROX)-labeled MapMarker1000 molecular weight standards (BioVentures). The raw capillary electrophoresis data was processed using Attagraph software (Attagene).
Turning to `FC(F)(F)C(F)(F)C(F)(F)Br`, the call was inactive. Regarding `NC(=NCCCCCCN=C(N)/N=C(\N)Nc1ccc(Cl)cc1)/N=C(\N)Nc1ccc(Cl)cc1`, the result was inactive and the half-maximal activity concentration (AC50) is 16.9 µM (active). `C=CC(C)(CCC=C(C)C)OC(C)=O` (stereo not given): the result was inactive.

With `Cc1ccc(N=Nc2c(O)ccc3ccccc23)c(C)c1`, the molecule was classed as inactive. Take `CCCCCCCCCCCC[N+](C)(C)Cc1ccccc1`: the AC50 is 15.7 µM (active) and the call was inactive. As for `O=C(O)CN(CCCN(CC(=O)O)CC(=O)O)CC(=O)O`, the molecule was classed as inactive. Take `N=C(N)c1ccc(OCCCCCOc2ccc(C(=N)N)cc2)cc1`: the call was inactive. For the molecule `Cc1ccccc1OCC(=O)O`, the result was inactive.

As for `FC(F)(F)N1C(F)(F)C(F)(F)OC(F)(F)C1(F)F`, the molecule was called inactive. As to `O=C(O)C(=O)O`, the molecule was classed as inactive. For `Cc1cncc(C)c1`, the molecule was classed as inactive. As to `O=C(Nc1ccc(Cl)c(Cl)c1)c1cc(Cl)cc(Cl)c1O`, the half-maximal activity concentration (AC50) is 2.07 µM (active). As to `CN(Cc1cnc2nc(N)nc(N)c2n1)c1ccc(C(=O)N[C@@H](CCC(=O)O)C(=O)O)cc1`, the result was inactive. Same read-out and setting: for `C=CC(=O)OCCC(F)(F)C(F)(F)C(F)(F)C(F)(F)C(F)(F)C(F)(F)F` the value was “inactive”.

Turning to `NC(C(F)(F)F)C(F)(F)F`, the molecule was classed as inactive. On the same count and under the same terms, for `CCC(C)c1ccccc1O` (stereo not given) the value was “inactive”.

With `Oc1c(Cl)cc(Cl)cc1Sc1cc(Cl)cc(Cl)c1O`, the call was inactive. `CCCCC=O`: the molecule was classed as inactive. On the same count and under the same terms, for `CCC(=O)O` the value was “inactive”; for `CS(=O)(=O)c1ccc([C@@H](CC2CCCC2)C(=O)Nc2cnccn2)cc1Cl`, “inactive”. On the same count and under the same terms, for `CC[N+](CC)(CC)Cc1ccccc1` the value was “inactive”.

Consider `CCCCCCCCCCCCCCCCCC[N+](C)(C)Cc1ccccc1`, for which the AC50 was 88.1 µM (active).

As to `Cc1[nH]nc2c1N=C(c1ccccc1Cl)c1cc([N+](=O)[O-])ccc1N2`, the AC50 was 3.12 µM (active). Take `CC(C)(C)c1ccc(CCC=O)cc1`: the outcome was inactive.

For `CC(C)C=O`, the result was inactive. Same read-out and setting: under `O=P(O)(O)CCC(F)(F)C(F)(F)C(F)(F)C(F)(F)C(F)(F)C(F)(F)C(F)(F)C(F)(F)F` stands “inactive”. On the same count and under the same terms, under `O=C(F)C(F)(F)C(F)(F)C(F)(F)C(F)F` stands “inactive”; under `O=C(c1cc(O)c(O)c(O)c1)c1ccc(O)c(O)c1O`, “inactive”. Still for that read-out and setting: under `CNNCc1ccc(C(=O)NC(C)C)cc1` stands “inactive”; under `CCCCCCCCCCCCOC(=O)c1cc(O)c(O)c(O)c1`, “inactive”.

For the molecule `Cc1ccc(S(=O)(=O)O)cc1`, the call was inactive. Turning to `CC(C)CCOCCC(C)C`, the outcome was inactive. `O=C(O)C(F)(F)OC(F)(F)C(F)(F)OC(F)(F)C(F)(F)OC(F)(F)C(F)(F)C(F)(F)C(F)(F)F`: the AC50 is 93.6 µM (active) and 28.1 µM (active).

Take `CCCCCc1ccc(O)cc1`: the outcome was inactive.

Consider `C=CC(=O)OCC(CO)(COCC(COC(=O)C=C)(COC(=O)C=C)COC(=O)C=C)COC(=O)C=C`, for which the outcome was inactive. `C=CC(=O)OCCN(CC)CC`: the call was inactive.

With `CC1=NN(c2ccccc2)C(=O)C1`, the call was inactive. For `O=C(O)CCC(F)(F)C(F)(F)C(F)(F)C(F)(F)C(F)(F)C(F)(F)F`, the result was inactive.

The values above are taken from PubChem BioAssay (EPA / NIEHS).
